# PubChem BioAssay AID556 (SRMLSC, 2006)
# The whole screen tested about 65,000 compounds, of which about 320 (0.49%) were called active.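 The calls were made as follows: active = the 320 compounds with the highest percent inhibition in the single-dose primary screen, excluding strongly autofluorescent ones (cut at about 32% in these data); inactive = the rest, inconclusive results apart.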 This excerpt belongs to a sample that is enriched for actives.
# Tested on: diphosphomevalonate decarboxylase (Streptococcus pneumoniae D39)
# Assay: S. pneumoniae DPM-DC inhibitors, primary screen, biochemical, PK/LDH-coupled NADH fluorescence (AID 556);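 as to inhibition: kinetic rate of NADH fluorescence loss reporting ADP formed by the decarboxylase; 0% = full reaction rate with carrier and 100% = no-substrate background rate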
# Conditions: purified DPM-DC, at 10 µM
# [1] = stronger effect = higher value unless noted
# [2] = measured here: pilot screen trials, stronger effect = higher value
smiles,measurement,setting,value
CCOC(=O)N1CCC(O)(c2cc(C)c(C)cc2C)CC1,inhibition,[1],"0.5% [measured here: pilot screen trials, stronger effect = higher value]"
same,outcome,[1],inactive
O=C(C1=C(O)C(=O)N(c2ncccn2)C1c1cccs1)c1ccco1 (stereo not drawn),inhibition,[1],1% (inactive)
Cc1[nH]c2ccc(S(N)(=O)=O)cc2c1C,inhibition,[1],inactive
CCN(CC)c1ccc(C(=O)OCC(=O)c2ccco2)cc1,inhibition,[1],inactive
Cc1ccc(S(=O)(=O)N2CC(=O)Nc3ccccc32)cc1C,inhibition,[1],inactive
Cc1nc(NC(=O)C23CCC(C)(C(=O)O2)C3(C)C)sc1C (stereo not drawn),inhibition,stronger effect = higher value,6% (inactive)
same,inhibition,[2],2%
Cc1noc(C)c1C(=O)OCC(=O)/C=C1\N(C)c2ccccc2C1(C)C,inhibition,[1],inactive
CCOC(=O)CN1CC23C=CC(O2)C(C(=O)Nc2ccc(F)cc2)C3C1=O (stereo not drawn),inhibition,[1],inactive
CCOCCOC(=O)C1=C(C)N(C)C(=O)NC1c1ccccc1F (stereo not drawn),inhibition,[1],inactive
Cc1c(C(=O)N2CC(C)OC(C)C2)sc2nc(-c3ccccc3)cn12 (stereo not drawn),inhibition,[1],inactive
Cc1c(C(=O)NCCN2CCOCC2)sc2nc(-c3ccc(F)cc3)cn12,inhibition,[1],9% (inactive)
Cc1c(C(=O)NCC2CCCO2)sc2nc(-c3ccccc3)cn12 (stereo not drawn),inhibition,[1],35% (active)
C=CCn1c(C2CC(=O)N(c3ccc(C)cc3)C2)nc2ccccc21 (stereo not drawn),inhibition,[1],inactive
O=C(CSc1nc2cc3c(cc2c(=O)n1CCC1=CCCCC1)OCO3)NCc1ccco1,inhibition,[1],inactive
CCNS(=O)(=O)c1ccc(NC(=O)Nc2cccc(C(F)(F)F)c2)cc1,inhibition,[1],inactive
CCCCOc1ccc(C(C)(O)CCN2CCOCC2)cc1 (stereo not drawn),inhibition,[1],inactive
CC1(C)Oc2ccc(C(=O)N3CCOCC3)cc2N(CC(=O)Nc2ccccc2)C1=O,inhibition,[1],inactive
CCCCNc1nc2ccccc2nc1NS(=O)(=O)c1cccs1,inhibition,[1],2% (inactive)
Cc1ccc(CN2C(=O)CCC2C(=O)NCCCN2CCCCC2C)cc1 (stereo not drawn),inhibition,[1],inactive
Cn1c(SCc2nc3ccccc3s2)nnc1-c1ccc2c(c1)OCO2,inhibition,[1],inactive
Cc1cccc(N2CCN(C(=O)C3CCN(S(=O)(=O)c4cnc[nH]4)CC3)CC2)c1C,inhibition,[1],inactive
CCCCCCOC(=O)NCC(O)c1ccccc1 (stereo not drawn),inhibition,[1],inactive
Cc1nc(NCCN)c(C#N)c2c1COC(C)(C)C2,inhibition,[1],32% (active)
Cc1nc(NCc2ccccc2)c(C(N)=O)c2c1COC(C)(C)C2,inhibition,[1],24% (inactive)
Cc1cc(C)c(S(=O)(=O)NCCCN2CCOCC2)cc1Br,inhibition,[1],inactive
Cn1c(=O)c(=O)n(C)c2cc(S(=O)(=O)NCCc3ccccc3)ccc21,inhibition,[1],inactive
Cc1ccc(S(=O)(=O)NCCN2CCOCC2)cc1C,inhibition,stronger effect = higher value,80% (active)
same,inhibition,[2],0%
COCCNC(=O)CN1C(=O)CSc2ncccc21,inhibition,[1],"0% [measured here: pilot screen trials, stronger effect = higher value]"
same,outcome,[1],inactive
c1ccc(CCc2nc(-c3ccncc3)no2)cc1,inhibition,[1],inactive
Cc1ccccc1CN1CCN(CC(=O)NCc2ccccn2)C1=O,inhibition,[1],inactive
COc1ccc2c(c1)C(C)=CC(C)(C)N2C(=O)CNCc1ccc2c(c1)OCO2,inhibition,[1],7% (inactive)
CC(C)c1nc2oc3c(N4CCN(C)CC4)ncnc3c2c2c1CCC2,inhibition,[1],inactive
Cc1cccc(C)c1NC(=O)CCCSc1nnc(-c2ccco2)n1-c1ccccc1,inhibition,[1],inactive
NC(=O)c1ccsc1NC(=O)c1ccco1,inhibition,[1],9% (inactive)
Cc1cc(C)c(C#N)c(SCS(=O)c2ccc(C(C)(C)C)cc2)n1 (stereo not drawn),inhibition,[1],inactive
O=C(CCS(=O)(=O)c1cccc2nonc12)NCCc1ccccc1Cl,inhibition,[1],inactive
CCC1=C(C(=O)OC)C(c2cc(OC)ccc2OC)C(C#N)=C(N)O1 (stereo not drawn),inhibition,[1],"0% [measured here: pilot screen trials, stronger effect = higher value]"
same,outcome,[1],inactive
COCCCN1C(=O)c2ccc(C(=O)Nc3ccc(OC)cc3OC)cc2C1=O,inhibition,[1],inactive
CCCN1C(=O)C(NC(C)=O)c2cc(OC)ccc21 (stereo not drawn),inhibition,[1],40% (active)
CCC(=O)c1ccc(OCC(O)CN2C(=O)NC(C)(C)C2=O)cc1 (stereo not drawn),inhibition,[1],inactive
CC1(C)CC(=O)C=C(NCc2ccncc2)C1,inhibition,[1],"2.5% [measured here: pilot screen trials, stronger effect = higher value]"
same,outcome,[1],inactive
CCCC(=O)N=c1sc2cccc(F)c2n1C,inhibition,[1],inactive
Cn1c(=NC(=O)c2ccco2)sc2cccc(F)c21,inhibition,[1],37% (active)
Cn1c(=NC(=O)C2CC2)sc2cc(F)cc(F)c21,inhibition,[1],inactive
c1ccc(-n2ncc3c2ncn2c(C4CCCCC4)nnc32)cc1,inhibition,[1],inactive
CC(=O)Nn1cc2c(=O)n(C)c(=O)n(C)c2c1,inhibition,[1],inactive
COc1cc(C(=O)N(Cc2ccc(N(C)C)cc2)C2CCS(=O)(=O)C2)cc(OC)c1OC (stereo not drawn),inhibition,[1],inactive
COc1ccc(OCC(=O)N2CCOCC2)cc1,inhibition,[1],inactive
CCCCOC(=O)Nc1nccs1,inhibition,stronger effect = higher value,1% (inactive)
same,inhibition,[2],4.5%
CN(C)CCNC(CC(=O)Nc1ccc(Cl)c(Cl)c1)C(=O)O (stereo not drawn),inhibition,[1],inactive
COc1cc(Cl)cc(C2NC(=O)NC(C)=C2C(=O)NCc2ccccc2)c1O (stereo not drawn),inhibition,[1],12% (inactive)
CCOc1ccc(C2C(C(=O)NC)=C(C)Nc3nc4ccccc4n32)cc1OC (stereo not drawn),inhibition,[1],inactive
Cc1onc(-c2ccccc2)c1C(=O)Nc1ccccc1C#N,inhibition,[1],5% (inactive)
CC(=O)N1CCc2cc(S(=O)(=O)Nc3ccccc3N3CCN(C)CC3)ccc21,inhibition,[1],1% (inactive)
CC(c1cccnc1)N(CCN(C)C)C(=O)Nc1ccc(Cl)c(Cl)c1 (stereo not drawn),inhibition,[1],inactive
COc1ccc(C(CNC(=O)c2cccnc2SC)N2CCOCC2)cc1 (stereo not drawn),inhibition,[1],inactive
COc1cc(C2C(C(=O)Nc3ccccc3OC)=C(C)Nc3ncnn32)ccc1O (stereo not drawn),inhibition,[1],inactive
Cc1cc(NC(=O)CSc2nnc(-c3ccc(Cl)s3)o2)no1,inhibition,[1],inactive
COc1ccc(OCCCC(=O)Nc2nnc(C3CCCO3)s2)cc1 (stereo not drawn),inhibition,[1],inactive
O=C(Nc1ccccc1N1CCN(C(=O)c2ccccc2)CC1)c1ccc2c(c1)OCO2,inhibition,[1],inactive
Cc1ccc(C)c(S(=O)(=O)N2CC(=O)Nc3ccccc32)c1,inhibition,[1],inactive
COc1ccc(S(=O)(=O)N2CCOCC2)cc1C(=O)Nc1nc2ccccc2s1,inhibition,[1],6% (inactive)
N#Cc1cccc(NC(=O)CCC2CCCC2)c1,inhibition,[1],inactive
CCCCn1nc(C(=O)N2CCc3ccccc32)c2ccccc2c1=O,inhibition,stronger effect = higher value,4% (inactive)
same,inhibition,[2],2%
Cc1cc(C)nc(SCc2nnc(SCC(=O)OC3CCCCC3)o2)n1,inhibition,[1],inactive
Cc1ccc2cc3cc(C(=O)N4CCCCCC4)oc3nc2c1,inhibition,[1],33% (active)
CCOC(=O)CCCNC(=O)CN1C(=O)NC(CCc2ccccc2)C1=O (stereo not drawn),inhibition,[1],inactive
CCOC(=O)c1ccc(N2C(=O)CC(N3CC(C)OC(C)C3)C2=O)cc1 (stereo not drawn),inhibition,[1],inactive
CC(=O)NCC(=O)N(C)C(C(=O)Nc1ccc2c(c1)OCCO2)c1ccccc1 (stereo not drawn),inhibition,[1],inactive
CCOc1ccccc1N(CC(=O)Nc1ccccc1C(=O)OC)S(C)(=O)=O,inhibition,[1],inactive
CCOC(=O)c1ccc(N2C(=O)CC(Sc3nc(O)c(CC)c(=O)[nH]3)C2=O)cc1 (stereo not drawn),inhibition,[1],inactive
Cc1cc(=O)cc(C)[nH]1,inhibition,[1],42% (active)
Cc1cc(=O)[nH]c(=S)[nH]1,inhibition,[1],inactive
Cc1ccc(C(=O)N2CCCCCC2)cc1Br,inhibition,[1],inactive
CCOc1ccc(-c2nnn(CC(=O)N3CCN(c4ccc(F)cc4)CC3)n2)cc1OCC,inhibition,[1],"0% [measured here: pilot screen trials, stronger effect = higher value]"
same,outcome,[1],inactive
COc1ccc(-n2nnc3c(=O)n(CC(=O)N4CCC(Cc5ccccc5)CC4)cnc32)cc1,inhibition,[1],inactive
COc1ccc(C2CC(c3ccc(Cl)cc3Cl)Nc3nc(N)nn32)cc1OC (stereo not drawn),inhibition,[1],inactive
Cc1ccc(N(C(=O)CC2NC(=O)NC2=O)C2(C(=O)NC3CCCC3)CCCCC2)cc1 (stereo not drawn),inhibition,[1],inactive
CC(=O)c1cc(-c2ccccc2)[nH]c1N1CCCC1,inhibition,[1],1% (inactive)
O=C(O)c1ccc(-n2cccc2)cc1O,inhibition,[1],1% (inactive)
O=C1NC2(CCCCC2)N=C1c1ccccc1,inhibition,[1],inactive
O=C(Oc1ccccc1)c1ccc2nccnc2c1,inhibition,[1],inactive
COc1ccc2[nH]c(=O)c(CN(CC3CCCO3)C(=O)Nc3ccccc3)cc2c1 (stereo not drawn),inhibition,[1],33% (active)
Cc1oc(-c2ccccc2F)nc1CS(=O)(=O)CC(=O)NCCCN(C)C1CCCCC1,inhibition,[1],9% (inactive)
O=C(c1cc(-c2cccs2)on1)N1CCCCC1,inhibition,[1],inactive
O=C1[C@@H]2C(Cc3ccc(O)cc3)NC3(C(=O)Nc4ccc(F)cc43)[C@@H]2C(=O)N1c1ccc(F)cc1 (stereo partly drawn),inhibition,[1],inactive
CCC(c1nnnn1Cc1ccccc1)N(Cc1cc2cc(OC)ccc2[nH]c1=O)CC1CCCO1 (stereo not drawn),inhibition,[1],5% (inactive)
Cn1c2c(c(=O)n(C)c1=O)C1c3ccccc3OCC1C(C)(C)O2 (stereo not drawn),inhibition,[1],10% (inactive)
CCOC(=O)CNC(=O)CSc1nnc(COc2ccc(Cl)cc2)n1CC,inhibition,[1],2% (inactive)
CN(CC(=O)NC1CCCCC1)S(=O)(=O)c1cccc2cccnc12,inhibition,[1],inactive
COc1ccc2[nH]c(=O)c(CN(Cc3nnnn3CCc3ccccc3)CC3CCCO3)cc2c1 (stereo not drawn),inhibition,[1],2% (inactive)
N#CCCN1CCN(S(=O)(=O)c2ccc(S(=O)(=O)N3CCCC3)cc2)CC1,inhibition,[1],7% (inactive)
COc1cc(Cl)c(S(=O)(=O)N2CCN(Cc3ccc4c(c3)OCO4)CC2)cc1Cl,inhibition,[1],inactive
Cc1nc(C)c(C(=O)Nc2cccc(C)c2C)o1,inhibition,[1],inactive
COc1ccc(S(=O)(=O)N2CCC(C(=O)N3CCc4ccccc4C3)CC2)cc1OC,inhibition,[1],inactive
Cc1nc(SCC(=O)Nc2cc(C)on2)c2c(C)c(C)sc2n1,inhibition,[1],inactive
O=C(CSc1nnnn1C1CCCC1)Nc1ccc2c(c1)OCCO2,inhibition,[1],inactive
COc1ccc(-n2c(Cc3cccn3C)nnc2SCC(=O)Nc2cc(C)cc(C)c2)cc1,inhibition,[1],inactive
CC1(C)CC(CCC(=O)Nc2ccccc2Cl)C(=O)O1 (stereo not drawn),inhibition,[1],inactive
CCOC(=O)/C=c1\s/c(=C\c2ccccc2OC)c(=O)n1CC(=O)N1CCOCC1,inhibition,[1],4% (inactive)
COc1ccc(OC)c(NC(=O)CN2CCN(C(=O)c3ccco3)CC2)c1,inhibition,[1],inactive
Cc1ccc(N2CCN(c3ccc(C)cc3)C2c2ccccn2)cc1,inhibition,[1],inactive
CCOC(=O)c1c(-n2cnnn2)sc(C)c1C,inhibition,[1],2% (inactive)
COc1ccc(CCNC(=O)CN2CCC(n3nnc4cc(F)ccc43)CC2)cc1OC,inhibition,[1],inactive
COc1cccc(C2/C(=C(/O)c3ccncc3)C(=O)C(=O)N2CCCN(C)C)c1 (stereo not drawn),inhibition,[1],16% (inactive)
O=C(O)CCCC(=O)Nc1ccccc1-n1ccnc1,inhibition,[1],inactive
CCOC(=O)c1sc(NC(=O)c2cc(S(=O)(=O)N3CCOCC3)ccc2C)nc1C,inhibition,[1],11% (inactive)
CCOC(=O)CSc1nccc(N(C)C)c1C#N,inhibition,[1],inactive
CC(C)c1nc(-c2ccccn2)no1,inhibition,[1],inactive
Cc1ccc(S(=O)(=O)N2CCCC2C(=O)NCc2ccco2)cc1 (stereo not drawn),inhibition,[1],4% (inactive)
CSc1ccc(NC(=O)N2CC(C)OC(C)C2)cc1 (stereo not drawn),inhibition,[1],inactive
Cc1cc(C)cc(OCc2nnc(SCC(=O)OC3CCCCC3)o2)c1,inhibition,[1],inactive
O=C(c1cc(-c2cccc(O)c2)on1)N1CCc2ccccc2C1,inhibition,[1],1% (inactive)
CCOc1ccc(/C(O)=C2/C(=O)C(=O)N(Cc3cccnc3)C2c2ccc(N(C)C)cc2)c(C)c1 (stereo not drawn),inhibition,[1],2% (inactive)
